In PubChem BioAssay (EPA / NIEHS):
Where “and” joins values, the source holds several entries; their conditions need not be identical. Equal entries are not always repeated. Some structures have more than one record in an assay (separate samples or runs), and their calls can disagree. Calls of active or inactive are those of the source. How the source made its calls: active means hit-call score of the fitted dose curve at least 0.9, where 1 is the maximum; inactive means score below 0.9.

Test: CCTE_Shafer_MEA_acute_burst_percentage_mean: CCTE's Neural Acute Assay for Percentage of Spikes in a Burst, Shafer Lab (AID 2284017);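 on AC50: curve fitted for loss of signal so potency reflects decreased burst percentage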
Experimental: CCTE_Shafer_MEA_acute assay is conducted using Axion Biosystems 48 well microelectrode array (MEA) plates and Maestro recording system. Each well of the MEA plate contains a grid of 16 microelectrodes embedded in the culture surface. Electrically active cells, such as neurons, can be cultured over the electrodes, and electrical activity in these cells can be recorded extracellularly. The spontaneous firing of neurons is captured from each electrode on a microsecond timescale providing both temporally and spatially precise data. […] The CCTE_Shafer_MEA_acute assay uses primary cultures of rat cortical neurons. As these cultures mature over time, neural networks develop functional activity and form cohesive networks in which electrical activity can be highly coordinated. Baseline 40-minute recordings are made on days post-plating 13 or 15, followed by a secondary 40-minute recording after chemical exposure.CCTE_Shafer_MEA_acute_burst_percentage_mean is a component of the CCTE_Shafer_MEA_acute assay. It measures the percentage of spikes (action potential firing) in a single-electrode burst (temporally-clustered groups of spikes) as the number of spikes in bursts divided by the total number of spikes during a recording in a microelectrode array (MEA) using Axion Biosystems Maestro 768 channel amplifier with the AxIS adaptive spike detector. The average of the burst percentages across electrodes is calculated to report a well-level value. The recordings before and after chemical treatment are used to calculate a percent change in the mean burst percentage in each well.Data from the assay component CCTE_Shafer_MEA_acute_burst_percentage_mean was analyzed into 1 assay endpoint. This assay endpoint, CCTE_Shafer_MEA_acute_burst_percentage_mean, was analyzed in the negative analysis fitting direction relative to DMSO as the negative control and baseline of activity. Using a type of functional reporter, gain or loss-of-signal activity can be used to understand electrical activity.
Spontaneous activity in the cortical cultures was recorded using an Axion Biosystems Maestro 768 channel amplifier and Axion Integrated Studios (AxIS) v1.8 (or later) software. The amplifier recorded from all channels simultaneously (gain = 1200 x; sampling rate = 12.5 kHz/channel): raw signals were filtered with a Butterworth band-pass filter (300-5000 Hz), which filters out slower local field potentials leaving only fast potentials, i.e., "spikes", arising from extracellular currents associated with action potentials (Pine 2006; Wheeler and Nam 2011). On-line spike detection of filtered signals was conducted with the AxIS adaptive spike detector, using a threshold of 8x the root mean squared (rms) noise on each channel. Any electrodes with rms noise levels greater than 5 uV were grounded (e.g., no data were recorded). Once grounded, an electrode was grounded for the duration of the experiment. All recordings were conducted at 37 C. Wells were deemed usable if on the day of the exposure >/= 10 electrodes were active (defined as >/= 5 spikes/min). On DIV 13 or 15, a minimum of three wells from one cortical culture preparation were treated with each compound (0.03-40 uM). Prior to recording baseline activity, each mwMEA plate was placed in the Maestro at 37 C and allowed to sit for 20 min while firing rates stabilized. Baseline activity (40 min) was recorded before the addition of each compound. An additional 40 min of spontaneous activity was recorded in the presence of each compound. Changes in network parameters relative to baseline were assessed following compound treatment.

| SMILES | AC50 | outcome |
| --- | --- | --- |
| N#Cc1c(Cl)c(Cl)c(Cl)c(C#N)c1Cl | 6.9 µM (active) | – |
| CCC(C)Nc1c([N+](=O)[O-])cc(C(C)(C)C)cc1[N+](=O)[O-] (stereo not given) | – | inactive |
| Clc1ccccc1-c1nnc(-c2ccccc2Cl)nn1 | – | inactive |
| CNC(=O)/C=C(\C)OP(=O)(OC)OC | – | inactive |
| CC(C)OC(=O)Nc1cccc(Cl)c1 | 20 µM (active) | – |
| CCCN(CCC)c1c([N+](=O)[O-])cc(C(F)(F)F)cc1[N+](=O)[O-] | 5.5 µM (active) | – |
| O=S1OCC2C(CO1)C1(Cl)C(Cl)=C(Cl)C2(Cl)C1(Cl)Cl (stereo not given) | 25.5 µM (active) | inactive |
| CC(C)N(C(=O)COc1nnc(C(F)(F)F)s1)c1ccc(F)cc1 | 30.6 µM (active) and 15 µM (active) | – |
| O=C(O)CCCOc1ccc(Cl)cc1Cl | – | inactive |
| Oc1ccc(Cl)cc1Cc1ccccc1 | 2.55 µM (active) | – |
| O=C1c2ccccc2C(=O)N1SC(Cl)(Cl)Cl | – | inactive |
| ClC1C(Cl)C(Cl)C(Cl)C(Cl)C1Cl (stereo not given) | 1.53 µM (active) | – |
| CC[C@H](C)[C@H]1O[C@]2(C=C[C@@H]1C)C[C@@H]1C[C@@H](C/C=C(\C)[C@@H](O[C@H]3C[C@H](OC)[C@@H](O[C@H]4C[C@H](OC)[C@@H](O)[C@H](C)O4)[C@H](C)O3)[C@@H](C)/C=C/C=C3\CO[C@@H]4[C@H](O)C(C)=C[C@@H](C(=O)O1)[C@]34O)O2 (tested in a mixture with another compound) | 0.0165 µM (active) | – |
| C[C@H]1[C@H](c2ccc(Cl)cc2)SC(=O)N1C(=O)NC1CCCCC1 | 19.8 µM (active) | – |
| O=[N+]([O-])/N=C1\NCCN1Cc1ccc(Cl)nc1 | – | inactive |
| COP(=S)(OC)Oc1ccc(SC)c(C)c1 | 29.1 µM (active) | – |
| N#CN | – | inactive |
| CCC(C)(C)C(=O)OC1=C(c2ccc(Cl)cc2Cl)C(=O)OC12CCCCC2 | 3.59 µM (active) | inactive |
| O=S(=O)(O)C(F)(F)C(F)(F)C(F)(F)C(F)(F)C(F)(F)C(F)(F)C(F)(F)C(F)(F)F | – | inactive |
| CCCN(CCOc1c(Cl)cc(Cl)cc1Cl)C(=O)n1ccnc1 | 34.6 µM (active) | – |
| CC1(C)C(C=C(Cl)Cl)C1C(=O)OC(C#N)c1ccc(F)c(Oc2ccccc2)c1 (stereo not given) | 210 nM (active) and 1.95 µM (active) | – |
| CNC(=O)CSP(=S)(OC)OC | – | inactive |
| Oc1cc(Cl)ccc1Oc1ccc(Cl)cc1Cl | 12.7 µM (active) | – |
